Screening data as filed in PubChem BioAssay.
Most compounds without a hit are left out; they make up all but 19% or so of the library.
Shiga toxin inh: A qHTS for Small Molecule Inhibitors of Shiga Toxin; Vero cells, Shiga toxin protein synthesis inhibition reporter; inhibition, % at 38.7 µM; actives 9.2% (n = 290,000); AID 2315, 2010; in the data active = inhibition mostly above about 28%, no sharp cut-off; inactive = mostly below about 43%; also: 0% is about no effect
MARV entry inh: qHTS for inhibitors of binding or entry into cells for Marburg Virus; Marburg virus pseudotyped entry inhibition, cell reporter; Potency, µM (doses to about 37.8 µM), inactives show at the highest dose activity change, negative = inhibition, actives largely listed as inhibitors; actives 1.8% (n = 300,000); calls by dose curve; tested in HEK293 cells; also: potency is read from the fitted curve at half-maximal effect; % is scaled to controls: 0 for no effect and ±100 for the full control effect
Lassa entry inh: qHTS for Inhibitors of binding or entry into cells for Lassa Virus; Lassa virus pseudotype entry inhibition, cell reporter; Potency, µM (doses to about 37.9 µM), for the others: at the highest dose activity change, negative = inhibition, actives largely listed as inhibitors; actives 1.2% (n = 300,000); calls by dose curve; tested in HEK293 cells; also: potency is read from the fitted curve at half-maximal effect; % is scaled to controls: 0 for no effect and ±100 for the full control effect; nearly all actives have a fitted effect of over 50% in size
CHX counter: Cycloheximide Counterscreen for Small Molecule Inhibitors of Shiga Toxin; cell reporter, cycloheximide protein synthesis inhibition counterscreen; max response, %; actives 12% (n = 300,000); in the data active = max response mostly above about 13%, no sharp cut-off; inactive = mostly below about 14%; also: read at 38.3 µM for the half of the compounds with a filed dose; 0% is about no effect
Pf growth 96h: Primary qHTS for delayed death inhibitors of the malarial parasite plastid, 96 hour incubation | actives 6.9% (n = 320,000) | Potency, µM (doses to about 28.7 µM), inactives show at the highest dose activity change, negative = inhibition, most hits filed as inhibitors | P. falciparum luciferase reporter growth, 96 h | AID 504834, 2011; also: potency is read from the fitted curve at half-maximal effect; % is scaled to controls: 0 for no effect and ±100 for the full control effect
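Infected RBCs, 2% Hct / 0.05% parasitemia final; luciferase-reporter P. falciparum; cpd 96 h, 37 C, 5% CO2; luciferase detection reagent; luminescence.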
Pf growth 48h: Primary qHTS for delayed death inhibitors of the malarial parasite plastid, 48 hour incubation. P. falciparum luciferase growth in erythrocytes, 48 h. Potency, µM (highest dose often 28.7 µM), for inactives: at the highest dose activity change, negative = inhibition, actives largely listed as inhibitors. actives 5.9% (n = 310,000); also: potency is read from the fitted curve at half-maximal effect; % is scaled to controls: 0 for no effect and ±100 for the full control effect
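Cell-based growth assay: transgenic P. falciparum expressing firefly luciferase, cultured in red cells within RPMI 1640 containing 0.5% w/v Albumax, 24 mM bicarbonate and gentamycin. A drop in luciferase activity indicates inhibition.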
Active calls of the source: *; i = inactive; ? = inconclusive; . = not tested or not shown; [ ] = remark or other dose. Unless noted, calls follow the shape of the dose curve; as a rule, active = well fitted inhibition curve with a large enough effect; inconclusive = small, poorly fitted or top-dose-only effect, or another doubt; inactive = no such curve, though single readings can be large or run the other way.

SMILES	Shiga toxin inh	MARV entry inh	Lassa entry inh	CHX counter	Pf growth 96h	Pf growth 48h
O=S(=O)(NCc1ccco1)c1ccc(Cl)s1	.	-23%[46.1 µM]	5%[46.1 µM]	.	.	.
CCOc1ccc(NC(=O)Nc2cccn(Cc3ccccc3)c2=O)cc1	33	-20%[46.1 µM]	?	31*	?	-15%
Cc1ccc(NS(=O)(=O)c2ccc3c(c2)NC(=O)C(C)C(=O)N3)c(Cl)c1 (stereo unspecified)	-7	.	.	-3	10%	7%
COc1cc(CCC(C)=O)ccc1OC(=O)c1c(F)cccc1Cl	88*	?	?	39*	445%	485%
CCCNC(=O)Cn1cnc2sc(C(=O)NCCCN3CCOCC3)c(C)c2c1=O	-13	15%[46.1 µM]	1%[46.1 µM]	-11	?	12%
Cc1cccc(-c2noc(CNC(=O)c3ccc4c(c3)OCO4)n2)c1	-9	?	-1%[46.1 µM]	1	14%	13%
O=C1C2CC=C(Cl)CC2C(=O)N1CCc1c[nH]c2ccccc12 (stereo unspecified)	47*	10%	-2%	22*	?	?
C[C@H]1c2cccc(O)c2C(O)=C2C(=O)[C@]3(O)C(O)=C(C(N)=O)C(=O)[C@@H](N(C)C)C3[C@@H](O)C21 (stereo partly specified)	.	.	.	.	0.41µM*	3.7µM*
COc1ccc(S(=O)(=O)N2CCCC2CNC(=O)C(=O)NCc2ccccc2Cl)cc1 (stereo unspecified)	.	?	?	.	9.3µM*	?
CC1=C(C(=O)OC2CCCCC2)C(c2ccc(C)o2)C2=C(CC(C)(C)CC2=O)N1 (stereo unspecified)	-16	-1%	-8%	-2	-18%	12µM*
CC1(C)Cc2ccccc2C(c2cc3ccccc3oc2=O)=N1	1	1%	-1%	-2	?	8.3µM*
Cc1ccc(NC(=O)CCCNC(=O)c2ccc(Cl)cc2)nc1	63*	?	10%[46.1 µM]	29*	28%	29%
c1ccc(N2CCN(c3ncnc4scc(-c5cccs5)c34)CC2)cc1	-3	-15%	-27%	1	-27%	?
COC(=O)c1ccccc1NC(=O)n1cc(C)cn1	-9	3%	16%	1	-8%	-5%
COc1ccc(CCNCc2ccccc2N2CCCC2)cc1	-3	?	?	-4	?	?
O=C(/C=C/c1ccccc1Cl)NC1CCS(=O)(=O)C1 (stereo unspecified)	3	?	10%	-2	5%	14%
O=C(c1cccs1)N1CCC(c2nc3c(nnn3Cc3cccc(Cl)c3)c(=O)[nH]2)CC1	-8	2%[46.1 µM]	?	-1	13%	4.7µM*
Cc1oc(-c2cccc(Cl)c2)nc1CN1CCC(C(=O)NCCCN2CC(C)CC(C)C2)CC1 (stereo unspecified)	-3	.	.	-1	-26%	7.4µM*
CC1CCN(CC(=O)N2CCN(c3ccccc3)CC2)CC1	-7	7%[46.1 µM]	5%[46.1 µM]	-1	-8%	-3%
COc1ccc(OC)c(-n2cnc3cc(C(=O)NC4CCCC4)ccc32)c1	.	.	-20%[46.1 µM]	.	.	.
CC(CCc1ccc(O)cc1)NC1c2ccccc2-c2ccccc21 (stereo unspecified)	.	.	.	4	?	15µM*
CCC(C(=O)NC1CCCC1)N(C(=O)Cn1nnc(-c2ccc(C)o2)n1)C(C)(C)C (stereo unspecified)	-8	?	0%	1	2.3µM*	?
CCCN1C(=O)/C(=C/c2ccncc2)SC1=S	7	17%	0%	-5	114%	5%
Cc1ccc(C)c(NC(=O)Cc2nc(CCl)cs2)c1	4	-20%	-9%	-2	?	15µM*
NC(=O)NC(=O)C[n+]1cccc(/C=N/O)c1	4	0%[46.1 µM]	-15%	-6	10µM*	0%
NC(=O)C1CCCc2c1n(Cc1ccccc1)c1ccccc21 (stereo unspecified)	-3	?	6%[46.1 µM]	-2	3%	11%
COc1ccccc1C(CNC(=O)c1cccc(NS(=O)(=O)c2ccc(C)c(F)c2)c1)N(C)C (stereo unspecified)	.	?	-28%	.	9.3µM*	?
O=C(CNC(=O)c1cccnc1)N/N=C/c1ccc(O)cc1O	2	22%[46.1 µM]	9%	13*	-13%	-21%
O=C(CCc1nc2ccccc2s1)OCc1ccccc1	20	0%	0%	-1	-4%	-21%
CCOc1cccc(-c2cc(C(=O)N/N=C/c3ccc(OC)c(CN4CCOCC4)c3)c3ccccc3n2)c1	27	8.2µM*	?	11	?	-21%
